# BAZ2B inh – BAZ2B (human) inhibition; Q9UIF8; AlphaScreen BAZ2B-H3K14Ac peptide displacement; Potency, µM (series often up to 114 µM), for the others: top-dose activity change, negative = inhibition, hits mostly inhibitors; actives 4.4% (n = 360,000); further: potency means the concentration at half of the fitted maximal effect; on the % scale 0 is the no-effect control and ±100 the full control effect; nearly all actives have a fitted effect of over 60% in size
#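 BAZ2B 50 nM plus b-H3(5-23)K14Ac 50 nM, PBS pH 7.4/0.01% Tween-20, 30 min RT; compound added (max 110 uM), 30 min RT; streptavidin donor/Ni-chelate acceptor beads 10 ug/mL final, 20 min dark; AlphaScreen read.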
# HP1b chromo inh – blocks HP1-beta chromodomain binding to methylated histone tails; Potency, µM (doses to about 114 µM), inactives show at the top dose activity change, negative = inhibition, actives largely listed as inhibitors; AlphaScreen HP1-beta / biotin-H3K9me3 peptide binding; actives 0.56% (n = 390,000); further: potency means the concentration at half of the fitted maximal effect; nearly all actives have a fitted effect of over 70% in size
#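 AlphaScreen: HP1-beta (50 nM) preformed 30 min with biotin-H3(1-18)K9me3 peptide (50 nM) in PBS pH 7.4, 0.01% Tween-20. Compound added for 30 min at RT, then streptavidin donor/nickel chelate acceptor beads (10 ug/mL) for 30 min.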
# Six1-Eya2 blk – Six1/Eya2 interaction inhibition. AlphaScreen GST-Six1/His-Eya2 binding, biochemical; stronger effect = lower value. AID 651725. actives 0.56% (n = 360,000). activity change, % (concentration not given with the values). Q15475+O00167; in the data active means activity change below about -65%; inconclusive means mostly about -30% to -63%; further: on the % scale 0 is the no-effect control and ±100 the full control effect
#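 Homogeneous AlphaScreen proximity assay pairing GST-Six1 with His-tagged Eya2 (added as 5X mix: 250 nM and 500 nM) in 50 mM Tris pH 8.0, 300 mM NaCl, 1 mM TCEP. Glutathione donor and nickel acceptor beads; 1 h, 37 °C, dark.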
# JMJD2A Tudor – blocks the human JMJD2A Tudor domain; O75164; AlphaScreen JMJD2A-Tudor / H3K4me3 peptide binding; Potency, µM (doses to about 114 µM), without a hit: at the highest dose activity change, negative = inhibition, usual class: inhibitors; actives 4.4% (n = 390,000); further: potency means the concentration at half of the fitted maximal effect; on the % scale 0 is the no-effect control and ±100 the full control effect; nearly all actives have a fitted effect of over 50% in size
# Target sequence (O75164 whole entry, looked up, the tested form may be a part): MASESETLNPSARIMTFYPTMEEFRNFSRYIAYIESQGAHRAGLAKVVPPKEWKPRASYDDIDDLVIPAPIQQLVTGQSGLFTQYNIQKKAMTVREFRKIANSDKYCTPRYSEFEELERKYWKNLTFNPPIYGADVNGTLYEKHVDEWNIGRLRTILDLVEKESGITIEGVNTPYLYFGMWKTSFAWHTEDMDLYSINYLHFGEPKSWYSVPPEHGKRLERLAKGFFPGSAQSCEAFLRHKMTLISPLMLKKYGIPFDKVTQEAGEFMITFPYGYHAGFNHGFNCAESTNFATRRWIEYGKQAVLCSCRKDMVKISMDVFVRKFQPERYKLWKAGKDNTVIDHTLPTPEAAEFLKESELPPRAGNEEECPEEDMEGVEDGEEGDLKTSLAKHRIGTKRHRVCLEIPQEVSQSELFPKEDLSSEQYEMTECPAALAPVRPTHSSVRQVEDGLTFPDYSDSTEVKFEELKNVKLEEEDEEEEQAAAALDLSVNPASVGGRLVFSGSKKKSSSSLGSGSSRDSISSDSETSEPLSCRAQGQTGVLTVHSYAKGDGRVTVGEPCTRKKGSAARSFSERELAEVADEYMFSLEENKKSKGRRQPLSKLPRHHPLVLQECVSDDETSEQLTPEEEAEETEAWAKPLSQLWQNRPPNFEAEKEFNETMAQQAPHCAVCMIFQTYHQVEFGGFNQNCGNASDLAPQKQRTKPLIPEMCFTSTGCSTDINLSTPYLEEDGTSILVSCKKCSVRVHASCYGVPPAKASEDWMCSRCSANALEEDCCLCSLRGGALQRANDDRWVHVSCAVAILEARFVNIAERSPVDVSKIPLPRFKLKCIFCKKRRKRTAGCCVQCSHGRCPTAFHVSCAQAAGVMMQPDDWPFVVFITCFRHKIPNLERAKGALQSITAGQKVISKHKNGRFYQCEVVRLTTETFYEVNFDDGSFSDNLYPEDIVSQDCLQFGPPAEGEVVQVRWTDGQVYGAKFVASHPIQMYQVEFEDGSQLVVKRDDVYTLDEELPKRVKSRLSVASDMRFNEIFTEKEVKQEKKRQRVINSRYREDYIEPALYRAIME
# CtBP-E1A blk – CtBP/E1A binding inhibition; activity change, % (test concentration not listed); AlphaScreen GST-E1A/His-CtBP binding, 1536-well; stronger effect = lower value; actives 0.49% (n = 340,000); in the data active means activity change below about -65%; inconclusive means mostly about -30% to -63%; further: on the % scale 0 is the no-effect control and ±100 the full control effect
#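 GST-E1A and His-tagged CtBP (125 nM each as 5X stock) were preincubated with pin-transferred compound for 2 h at 37 °C in the dark, then glutathione donor and nickel acceptor beads were added for 1 h before AlphaScreen reading.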
# G9a inh – inhibitors of human histone lysine methyltransferase G9a | G9a H3K9 monomethylation, AlphaScreen, 2 h | Potency, µM (titrated, usually from 102 µM), for inactives: at the top dose activity, negative = inhibition, hits mostly inhibitors | actives 8.8% (n = 350,000) | AID 504332; further: potency means the concentration at half of the fitted maximal effect; on the % scale 0 is the no-effect control and ±100 the full control effect; nearly all actives have a fitted effect of over 75% in size
#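 Chemiluminescent proximity detection of H3K9 monomethylation, read after 10 min bead incubation in the dark. Reaction: 20 nM G9a, 500 nM biotin-H3K9 peptide, 20 uM SAM cofactor, 2 h, room temperature, following 15 min enzyme-compound preincubation.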
# Starred values were filed as active, the others as inactive; ? = inconclusive; · = no result shown; [ ] = another dose, or the depositor's remark. Only some compounds are listed: those with a hit (about 10% of all), similar ones and a draw of the others. Unless noted, the call rests on the fitted dose curve; in most records, active means well fitted inhibition curve with a large enough effect; inconclusive means small, poorly fitted or top-dose-only effect; inactive means no such curve, though single readings can be large or run the other way.
SMILES,BAZ2B inh,HP1b chromo inh,Six1-Eya2 blk,JMJD2A Tudor,CtBP-E1A blk,G9a inh
CN(C)N=C1c2cc(S(=O)(=O)N3CCOCC3)ccc2-c2ccc(S(=O)(=O)N3CCOCC3)cc21,-33.6%,-21.8%,-6.6,?,-1.8,20µM*
Cc1ccccc1C(=O)Nc1cccc(C(=O)N/N=C/c2cc(Cl)cc([N+](=O)[O-])c2O)c1,22.4µM*,?,?,50.1µM*,-73.0*,31.6µM*
Cc1cccc(Nc2nc(-c3ccc4c(c3)OCCO4)cs2)c1,50.1µM*,-35.2%,-6.8,?,-2.0,7.94µM*
CCCN(C(=O)Cn1nc(Cc2cccnc2)c2ccccc2c1=O)c1ccc(C(C)C)cc1,?,15.3%,·,?,·,-44.4%[59 µM]
O=C(c1cccc(NS(=O)(=O)c2ccc(Br)cc2)c1)N1CCN(c2ccccc2O)CC1,-27.8%,5.7%,-5.5,-33.1%,5.6,50.1µM*
S=C1SCN(Cc2ccccn2)CN1Cc1ccco1,17.8µM*,-31.4%,-80.5*,6.31µM*,?,2.24µM*
O=[N+]([O-])c1ccc(N2CCN(c3ccc(F)cc3)CC2)cc1,-7.8%,-5.0%,-1.6,-16.1%,-16.5,-1.8%
O=C(c1cccc(NS(=O)(=O)c2ccc(Br)cc2)c1)N1CCCCC1,5.9%,19.7%,4.3,-4.8%,-3.7,14.1%[0.501 µM]
NC(=O)c1ccc(-c2ncc(-c3ccccc3)o2)cc1,2.9%,20.5%,-3.4,-15.5%,-8.8,8.1%[12.7 µM]
CN1CCCC(OC(=O)COc2ccccc2)C1 (centres undefined),-4.5%,10.7%,7.9,-5.0%,-0.6,50.1µM*
CCn1c(SCC(=O)Nc2sc3c(c2C#N)CCC(C(C)(C)C)C3)nnc1-c1ccco1 (centres undefined),1.6%,7.5%,-3.2,-21.1%,-2.1,-32.7%
Cc1ccc(SCc2cc(=O)c3c(=O)n(-c4ccccc4)[nH]c3[nH]2)cc1,28.2µM*,?,-15.7,?,-13.0,17.8µM*
CC(C)(C)c1ccc(C(=O)NNc2cc(Cl)cc(Cl)c2)cc1,-9.7%,64.5%,12.6,-2.3%,·,22.4µM*
O=C(NCc1ccccc1)c1ccc(-c2ccccc2C(F)(F)F)o1,8.6%,63.1%,3.2,17.1%,10.0,39.8µM*
COc1ccc(C2C3=C(N=C4SCC(=O)N42)c2ccccc2CC3)cc1OC (centres undefined),-8.1%,-6.3%,-14.0,?,-9.5,39.8µM*
CC(C)OC(=O)N(C)C[C@@H]1OCc2cnnn2CCCC(=O)N([C@@H](C)CO)C[C@H]1C,·,·,5.5,·,-3.0,·
COc1ccc(-n2c(SCC(=O)Nc3cccc(C(=O)O)c3)nnc2-c2ccco2)cc1,1.0%,41.3%,2.9,-3.5%,18.5,-8.6%[59 µM]
O=C(C1CCC(CNS(=O)(=O)c2cccc3nsnc23)CC1)N1CC=C(c2ccccc2)CC1 (centres undefined),17.2%,16.2%,-22.2,-27.7%,-17.0,89.1µM*
COc1cc(Nc2ncc3c(n2)CCN(Cc2cccc(C)c2)C3)cc(OC)c1,?,11.9%,·,?,·,0.7%[12.7 µM]
CC(C)Cn1c(N)c(C(=O)COC(=O)c2c(O)c(Cl)cc(Cl)c2Cl)c(=O)n(C)c1=O,-16.5%,21.1%,-10.6,-17.6%,?,-4.3%[12.7 µM]
CCC12CCCN3CCC4(C(=C(C(=O)OC)C1)Nc1ccccc14)C32 (centres undefined),?,-11.3%,-19.8,?,-0.4,2.82µM*
O=C(c1ccc(-c2ccccc2Cl)o1)N1CCCCCCC1,·,?,-2.6,115.8%,6.3,·
COc1ccc(C(CCNCc2ccc(N(C)C)cc2)c2ccccc2OC)cc1 (centres undefined),10µM*,50.1µM*,-73.9*,25.1µM*,-74.9*,14.1µM*
CC(=O)Nc1ccc(S(=O)(=O)N(C)CC(=O)Nc2ccccc2N2CCCC2)cc1,-28.0%,10.8%,-3.4,-12.4%,2.0,44.7µM*
O=C(NNC(=O)c1ccc2nonc2c1)Nc1ccc(Cl)cc1,1.9%,10.9%,-4.2,-18.9%,-1.4,·
CCOC(=O)C1Nc2ccc(OC(F)(F)F)cc2C2C=CCC12 (centres undefined),·,?,-17.4,25.1µM*,-26.4,·
C=CCN1C(=O)c2ccc(C(=O)N(C)Cc3ccc(C)o3)cc2C1=O,-25.8%,26.2%,0.3,-12.3%,4.6,-11.5%[2.33 µM]
